Here are results for 13 molecules from PubChem BioAssay (NCATS).

Records with an inconclusive call do not appear. Active and inactive are the calls of the source. Unless noted, calls come from the whole dose curve; as a rule, active = well fitted inhibition curve with a large enough effect; inconclusive = small, poorly fitted or top-dose-only effect; inactive = no such curve, though single readings can be large or run the other way.

A short description of test [1]: qHTS profiling of the MIPE4 collection as inhibitors of Plasmodium falciparum (DD2) proliferation (AID 743345; call rule not given here). The note with it: P. falciparum Dd2 in erythrocytes, SYBR Green DNA, 72 h; at 28.5 µM (top of the series) unless noted. In outline: (§1)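 Erythrocytes infected with P. falciparum (0.3% parasitemia, 2.5% hematocrit) incubated with compounds 72 h at 37 C, 5% CO2. Lysis with saponin/Triton buffer containing SYBR Green I, overnight at room temperature in the dark; DNA fluorescence (485/535 nm) normalised to 0.29 uM artemisinin and DMSO.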

Test [2] is described as follows: qHTS profiling of the MIPE4 collection as inhibitors of Plasmodium falciparum (DD2) proliferation (Rep 2) (AID 743346; call rule not given here). As to conditions: P. falciparum Dd2 in erythrocytes, SYBR Green DNA, 72 h; at 28.5 µM (top of the series) unless noted. The essentials: as §1
A general note: In qHTS, concentration-response curves come from the screen itself.

Test [3] in a line: qHTS profiling of the MIPE4 collection as inhibitors of Plasmodium falciparum (HB3) proliferation (AID 743347; call rule not given here;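 note: plate controls were DMSO vehicle wells for no effect and artemisinin wells for full effect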). As to conditions: P. falciparum HB3 in erythrocytes, SYBR Green DNA, 72 h; at 28.5 µM (top of the series) unless noted. In outline: as §1
Test [4] in a line: High-throughput drug toxicity screening in the BPDCN cell line Gen2.2 (AID 1224824; call rule not given here;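 note: cells exposed to compounds for 48 h before reading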). As to conditions: Gen2.2 BPDCN cells; at 45.8 µM (top of the series) unless noted. In outline:
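CellTiter-Glo luminescence read after 48 h compound exposure at 37 C defines viability; percent activity set with DMSO as 100% and bortezomib (9.2 uM final) as 0%. 500 exponentially growing cells per well, RPMI plus 10% FBS.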

Test [5] in a line: High-throughput drug toxicity screening in the BPDCN cell line Cal-1 (AID 1224825; call rule not given here). As to conditions: Cal-1 BPDCN cell viability, qHTS; at 45.8 µM (top of the series) unless noted. The essentials: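 Cal-1 cells, 500 per well in phenol-red-free RPMI with 10% FBS, exposed to compounds for 48 hours at 37C, 5% CO2. Viability read by CellTiter-Glo luminescence; percent activity normalized to DMSO (100%) and 9.2 uM bortezomib final (0%).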

A short description of test [6]: qHTS assay for measurement of the activity of small molecule inhibitors on Zika virus induced Caspase-3 activity in human iPSC derived neural progenitor cells (hNPCs) (AID 1224857). Note: nearly all actives have a fitted effect of over 65% in size. Note: potency is the fitted concentration of half-maximal effect. In outline:
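Cells were plated at 350 per well and grown 16 to 20 hours. Compound pretreatment lasted one hour, after which ZIKV (2 FFU/cell) was added for 6 hours. Percent inhibition was normalized between uninfected and infected controls.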

The nature of test [7]: qHTS assay for measurement of the activity of small molecule inhibitors on Zika virus induced Caspase-3 activity in human astrocytoma cells (AID 1224859). Note: potency is the fitted concentration of half-maximal effect. The essentials:
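Percent inhibition of virus-induced caspase-3/7 signal is calculated against uninfected and ZIKV-infected control cells. Cells are SNB-19, infected at 2 FFU/cell for 6 h after 1 h compound exposure.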

A short description of test [8]: qHTS Screen of the MIPE 4.0 Collection Against Ewings Sarcoma (RDES) (AID 1259252). Note: nearly all actives have a fitted effect of over 35% in size. Note: potency is the fitted concentration of half-maximal effect. In outline: (§2)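 Viability screen: 48 h incubation at 37C, 95% humidity, 5% CO2 with serially titrated compound, followed by CellTiter-Glo readout.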
Test [9] is described as follows: qHTS Screen of the MIPE 4.0 Collection Against Ewings Sarcoma (TC71) (AID 1259253). Note: nearly all actives have a fitted effect of over 40% in size. Note: potency is the fitted concentration of half-maximal effect. In outline:
as §2

A short description of test [10]: qHTS Screen of the MIPE 4.0 Collection Against Ewings Sarcoma (EW8) (AID 1259255).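 For viability: 100% = DMSO-treated cells and 0% = medium-only wells without cells.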 Note: nearly all actives have a fitted effect of over 35% in size. Note: potency is the fitted concentration of half-maximal effect. In outline: as §2

For `Cc1[nH]c(C=C2C(=O)Nc3ccccc32)c(C)c1CCC(=O)O`, the parasite growth remaining, % of DMSO control (lower = more inhibition) in [1] was 176%. In test [2], the parasite growth, % of control (lower = inhibition) is 138%. The growth, % of control in [3] was 27.3%. Besides, the cell viability, % of control (lower = more cytotoxic) in test [4] was 12.9%. For the same molecule, the viability (% of control) in [5] was determined as 5.24%. Further, the Potency was 16.6 µM (active) in [6]; 11.8 µM (active) in test [7]; 0.209 µM (active) in test [8]; 0.296 µM (active) in test [9]; 235 nM (active) in test [10].

Take `O=C(NCc1ccccc1)[C@H](Cc1ccccc1)NC(=O)[C@@H]1O[C@@H]1C(=O)NCCc1ccc(O)cc1`: the parasite growth remaining, % of DMSO control (lower = more inhibition) in [1] is 44.7%. Further, the parasite growth, % of control (lower = inhibition) in [2] amounted to 16.7%. In addition, the growth, % of control in test [3] is 33.6%. Also, in test [4], the cell viability, % of control (lower = more cytotoxic) was determined as 49%. In addition, the viability (% of control) in [5] is 54.1%. The Potency result in [6] and in [7] was “inactive” throughout. Besides, the Potency in [8] was 1.05 µM (active); in test [9], 1.05 µM (active); in [10] it was 1050 nM (active).

Consider `C#C[C@]1(O)CC[C@@H]2[C@@H]3CCC4=CC(=O)CC[C@@H]4[C@H]3CC[C@@]21CC`, for which the parasite growth remaining, % of DMSO control (lower = more inhibition) in [1] was 79.2%. For the same molecule, in test [2], the parasite growth, % of control (lower = inhibition) came out at 51.5%. Further, the growth, % of control in test [3] was found to be 61.1%. Besides, in [4], the cell viability, % of control (lower = more cytotoxic) was 146%. Further, the viability (% of control) in test [5] is 114%. The Potency result in [6], in test [7], in test [8], in test [9] and in test [10] was “inactive” each time.

As to `NC(=O)Nc1cc(-c2ccc(CN3CCOCC3)cc2)sc1C(N)=O`, the parasite growth remaining, % of DMSO control (lower = more inhibition) in [1] stood at 46.5%. Besides, in [2], the parasite growth, % of control (lower = inhibition) is 33%. In test [3], this molecule came in with a growth, % of control of 33.4%. Besides, the cell viability, % of control (lower = more cytotoxic) in [4] is 26.1%. Further, in test [5], the viability (% of control) was determined as 6.64%. For the same molecule, the Potency entry in test [6] and in [7] was “inactive” throughout. The Potency was 4.69 µM (active) in [8], 0.332 µM (active) in [9] and 93.5 nM (active) in test [10].

For `CCN(CC)Cc1ccc2cc(COC(=O)Nc3ccc(C(=O)NO)cc3)ccc2c1`, the parasite growth remaining, % of DMSO control (lower = more inhibition) in test [1] is 6.93%. The parasite growth, % of control (lower = inhibition) in test [2] worked out at 6.48%. For the same molecule, the growth, % of control in test [3] was 7.88%. For the same molecule, the cell viability, % of control (lower = more cytotoxic) in test [4] turned out to be 8.65%. Further, the viability (% of control) in test [5] amounted to 4.07%. Further, the Potency entry in [6] and in [7] was “inactive” each time. Besides, the results for the Potency in [8], in [9] and in [10] were 0.743 µM (active), 0.662 µM (active) and 526 nM (active), respectively.

Consider `Nc1nc2c(c(=O)[nH]1)N(C=O)[C@H](CNc1ccc(C(=O)N[C@@H](CCC(=O)O)C(=O)O)cc1)CN2`, for which the parasite growth remaining, % of DMSO control (lower = more inhibition) in [1] turned out to be 96.2%. In test [2], the parasite growth, % of control (lower = inhibition) was 86.2%. The molecule further showed a growth, % of control in test [3] of 103%. Further, the cell viability, % of control (lower = more cytotoxic) in test [4] was 118%. The viability (% of control) in [5] was determined as 92.1%. Moreover, the Potency result in [6], in test [7], in test [8], in [9] and in [10] was “inactive” each time.

Regarding `CCC(C(=O)O)C1CCC(C)C(C(C)C(O)C(C)C(=O)C(CC)C2OC3(C=CC(O)[C@@]4(CC[C@](C)(C5CC[C@@](O)(CC)C(C)O5)O4)O3)C(C)CC2C)O1` (stereo not given in full), the parasite growth remaining, % of DMSO control (lower = more inhibition) in [1] worked out at 6.02%. In addition, the parasite growth, % of control (lower = inhibition) in [2] turned out to be 7.13%. This molecule also yielded a growth, % of control in test [3] of 16.9%. For the same molecule, in test [4], the cell viability, % of control (lower = more cytotoxic) was determined as 16%. Moreover, in test [5], the viability (% of control) came to 12.3%. Further, the Potency entry in [6] and in [7] was “inactive” throughout. The results for the Potency in test [8], in test [9] and in test [10] were 1.18 µM (active), 1.48 µM (active) and 833 nM (active), respectively.

Turning to `C=C1C(=O)O[C@H]2[C@@H]1CCC(C)=CCC[C@@]1(C)O[C@@H]21`, the parasite growth remaining, % of DMSO control (lower = more inhibition) in test [1] was 75.8%. For the same molecule, the parasite growth, % of control (lower = inhibition) in test [2] is 37.7%. Also, the growth, % of control in test [3] is 31.2%. Further, the cell viability, % of control (lower = more cytotoxic) in [4] was determined as 2.53%. The viability (% of control) in test [5] stood at 2.31%. For the same molecule, the Potency result in [6] and in test [7] was “inactive” in each case. Moreover, the results for the Potency in test [8], in test [9] and in [10] were 20.9 µM (active), 10.5 µM (active) and 9350 nM (active), respectively.

With `CN(N=O)C(=O)N[C@H]1C(O)OC(CO)[C@@H](O)[C@H]1O` (stereo not given in full), the parasite growth remaining, % of DMSO control (lower = more inhibition) in [1] amounted to 93.8%. Further, the parasite growth, % of control (lower = inhibition) in [2] came out at 114%. Further, the growth, % of control in test [3] worked out at 68.3%. Also, the cell viability, % of control (lower = more cytotoxic) in test [4] was found to be 97.4%. Further, the viability (% of control) in [5] was 96.8%. Also, the Potency entry in test [6], in [7], in test [8], in test [9] and in test [10] was “inactive” throughout.

With `CN1CCc2c(c3ccccc3n2Cc2ccc(C(=O)NO)cc2)C1`, the parasite growth remaining, % of DMSO control (lower = more inhibition) in test [1] amounted to 12.1%. Moreover, the parasite growth, % of control (lower = inhibition) in test [2] was found to be 15.2%. In [3], the growth, % of control came out at 5.01%. In [4], the cell viability, % of control (lower = more cytotoxic) stood at 4.7%. Further, the viability (% of control) in test [5] was 4.77%. The Potency entry in [6] and in test [7] was “inactive” in each case. Further, the Potency is 13.2 µM (active) in test [8], 16.6 µM (active) in test [9] and 13200 nM (active) in test [10].

In the case of `CCOC(=O)N1CCN([N+]([O-])=NOc2ccc([N+](=O)[O-])cc2[N+](=O)[O-])CC1`, the parasite growth remaining, % of DMSO control (lower = more inhibition) in test [1] turned out to be 83%. Besides, the parasite growth, % of control (lower = inhibition) in test [2] came to 70.7%. The molecule further showed a growth, % of control in test [3] of 60.8%. The cell viability, % of control (lower = more cytotoxic) in [4] turned out to be 17.4%. Besides, the viability (% of control) in test [5] is 13.5%. In addition, the Potency entry in test [6] and in test [7] was “inactive” each time. Also, the Potency in [8] is 16.6 µM (active); in [9] it was 10.5 µM (active); in test [10], 3320 nM (active).

`CC(O)(C#Cc1ccc2c(c1)N(c1nc(N)ncc1Cl)CC2)c1nccs1` (stereo not given): the parasite growth remaining, % of DMSO control (lower = more inhibition) in [1] stood at 33.4%. In addition, the parasite growth, % of control (lower = inhibition) in [2] amounted to 22.8%. In addition, the growth, % of control in [3] was determined as 5.79%. Besides, in [4], the cell viability, % of control (lower = more cytotoxic) stood at 279%. The viability (% of control) in [5] came out at 37.2%. Also, the Potency result in test [6] and in [7] was “inactive” throughout. For the same molecule, the Potency in test [8] was 16.6 µM (active); in test [9], 20.9 µM (active); in test [10] it was 20900 nM (active).

For the molecule `N#Cc1c(NC(=O)c2cccc3ccccc23)sc2c1CCCC2`, the parasite growth remaining, % of DMSO control (lower = more inhibition) in test [1] is 81.7%. Also, in test [2], the parasite growth, % of control (lower = inhibition) is 90%. In [3], this molecule returned a growth, % of control of 69.7%. Further, the cell viability, % of control (lower = more cytotoxic) in [4] turned out to be 83.4%. Further, in [5], the viability (% of control) is 9.83%. For the same molecule, the Potency result in [6] and in [7] was “inactive” in each case. For the same molecule, the Potency in test [8] was 0.296 µM (active); in test [9], 0.526 µM (active); in [10], 469 nM (active).
